From PubChem BioAssay AID1159580 (chemical genetic matrix, 2015)
Values joined by “and” are separate entries in the source; they are usually repeats but may differ in a detail not shown here. Equal entries are not always repeated. Screen size: about 5,500 compounds; about 2,000 (36%) were called active. Inconclusive results (about 18%) are left out. No stated cut-off is given here; in the data, active means normalized growth mostly below about 0.91 (no sharp cut-off); inconclusive means no clear call, values can overlap the other calls; inactive means mostly above about 0.92. The list shows a part of the results.

Experiment: chemical genetic growth profiling, strain panel (AID 1159580);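 further: tested at 20 µM; growth read once vehicle control cultures reached saturation at 30 °C; 1 = growth at the plate median or of vehicle wells; lower values mean less growth of the strain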
Conditions: S. cerevisiae deletion strains, growth OD

Measured: normalized growth

NS(=O)(=O)c1cc(C2(O)NC(=O)c3ccccc32)ccc1Cl (stereo not given)
inactive: locus YAL021C, strain ccr4, active compounds read low 0.958 | locus YAL026C, strain drs2, active compounds read low 0.991 | locus YAL030W, strain snc1, active compounds read low 0.993 | locus YBL061C, strain skt5, active compounds read low 0.996 | locus YBR009C, strain hhf1, active compounds read low 1.01 | locus YBR021W, strain FUR4, active compounds read low 1.02 | locus YBR023C, strain chs3, active compounds read low 0.992 | locus YBR171W, strain sec66, active compounds read low 0.985 | locus YBR229C, strain ROT2, active compounds read low 1.01 | locus YBR231C, strain swc5, active compounds read low 0.972 | locus YBR279W, strain paf1, active compounds read low 0.996 | locus YCL011C, strain gbp2, active compounds read low 0.99 | locus YCL016C, strain dcc1, active compounds read low 0.987 | locus YCL029C, strain bik1, active compounds read low 1.02 | locus YCL061C, strain MRC1, active compounds read low 0.986 | locus YCL069W, strain vba3, active compounds read low 0.999 | locus YCR088W, strain abp1, active compounds read low 0.994 | locus YDL005C, strain med2, active compounds read low 0.974 | locus YDL035C, strain GPR1, active compounds read low 0.997 | locus YDL040C, strain nat1, active compounds read low 0.995 | locus YDL074C, strain BRE1, active compounds read low 1.03 | locus YDL101C, strain DUN1, active compounds read low 1.02 | locus YDL134C, strain PPH21, active compounds read low 1 | locus YDL185W, strain tfp1, active compounds read low 1.03 | locus YDL192W, strain arf1, active compounds read low 1.01 | locus YDR001C, strain nth1, active compounds read low 0.99 | locus YDR069C, strain doa4, active compounds read low 0.993 | locus YDR101C, strain arx1, active compounds read low 1 | locus YDR137W, strain rgp1, active compounds read low 1.01 | locus YDR159W, strain sac3, active compounds read low 1.01 | locus YDR162C, strain NBP2, active compounds read low 1.01 | locus YDR195W, strain ref2 0.929 | locus YDR297W, strain sur2, active compounds read low 0.995 | locus YDR318W, strain mcm21, active compounds read low 1.02 | locus YDR334W, strain swr1, active compounds read low 1.01 | locus YDR335W, strain msn5, active compounds read low 0.991 | locus YDR388W, active compounds read low 1.02 | locus YDR392W, strain spt3, active compounds read low 1.04 | locus YDR502C, strain sam2, active compounds read low 1.02 | locus YEL003W, strain gim4, active compounds read low 0.985 | locus YEL037C, strain rad23, active compounds read low 0.992 | locus YEL061C, strain CIN8 (second series), active compounds read low 1 | locus YEL061C, strain CIN8, active compounds read low 1.01 | locus YER015W, strain faa2, active compounds read low 0.985 | locus YER016W, strain bim1, active compounds read low 0.997 | locus YER110C, active compounds read low 1.02 | locus YER111C, strain swi4, active compounds read low 0.997 | locus YER155C, strain BEM2 (second series), active compounds read low 0.939 | locus YER155C, strain BEM2, active compounds read low 1.01 | locus YER167W, strain BCK2, active compounds read low 1.01 | locus YFR010W, strain ubp6, active compounds read low 0.982 | locus YGL078C, strain dbp3, active compounds read low 1.02 | locus YGL086W, strain mad1, active compounds read low 1.01 | locus YGL167C, strain pmr1, active compounds read low 0.99 | locus YGL173C, strain kem1, active compounds read low 0.968 | locus YGL227W, strain vid30, active compounds read low 0.997 | locus YGL240W, strain doc1, active compounds read low 0.964 | locus YGL248W, strain PDE1, active compounds read low 1.02 | locus YGL253W, strain hxk2, active compounds read low 1 | locus YGR078C, strain PAC10, active compounds read low 1.02 | locus YGR135W, strain pre9, active compounds read low 1.04 | locus YGR229C, strain SMI1, active compounds read low 1.01 | locus YGR252W, strain gcn5, active compounds read low 0.991 | locus YHR013C, strain ard1, active compounds read low 0.952 | locus YHR027C, strain rpn1, active compounds read low 0.99 | locus YHR030C, strain SLT2, active compounds read low 1.01 and 0.984 | locus YHR079C, strain IRE1 (second series), active compounds read low 1.01 | locus YHR079C, strain IRE1, active compounds read low 0.99 | locus YHR094C, strain hxt1, active compounds read low 1.01 | locus YHR129C, strain ARP1, active compounds read low 1.01 | locus YHR142W, strain chs7, active compounds read low 1.01 | locus YHR200W, strain rpn10, active compounds read low 1.02 | locus YIL066C, strain RNR3, active compounds read low 1.01 | locus YIL073C, strain SPO22, active compounds read low 1.06 | locus YIL125W, strain kgd1, active compounds read low 1.01 | locus YIR030C, strain dcg1, active compounds read low 1.03 | locus YJL092W, strain hpr5, active compounds read low 0.993 | locus YJL095W, strain BCK1 (second series), active compounds read low 0.997 | locus YJL095W, strain BCK1, active compounds read low 1.03 and 0.98 | locus YJL115W, strain asf1, active compounds read low 0.983 | locus YJL129C, strain trk1, active compounds read low 0.979 | locus YJL134W, strain LCB3, active compounds read low 1 | locus YJL154C, strain vps35, active compounds read low 0.984 | locus YJL164C, strain tpk1, active compounds read low 0.981 | locus YJL166W, strain qcr8, active compounds read low 0.977 | locus YJL168C, strain set2, active compounds read low 1.02 | locus YJL187C, strain SWE1 (second series), active compounds read low 1.03 | locus YJL187C, strain SWE1, active compounds read low 0.991 | locus YJR043C, strain POL32, active compounds read low 0.986 | locus YJR066W, strain TOR1, active compounds read low 0.946
